From PubChem BioAssay AID1224852 (National Center for Advancing Translational Sciences (NCATS), 2016)
Records with an inconclusive call do not appear. Activity calls are given as the source filed them. Calls come from the whole dose curve; as a rule, active = well fitted curve in the direction sought with a large enough effect (not every such curve was filed as active); inconclusive = small, poorly fitted or top-dose-only effect, or effect the other way, or another doubt; inactive = no such curve, though single readings can be large or run the other way.

Test: Cell viability assay for measurement of the protective activity of small molecules against cell death caused by Zika virus infection in human neural progenitor cells (hNPCs)
Details: hNPC ZIKV-induced death protection, ATP luminescence, 72 h; series mostly up to 46.1 µM
Excerpt: National Center for Advancing Translational Sciences [NCATS] Johns Hopkins University School of Medicine Florida State University Assay Overview: Zika virus infection causes cell death in certain cell types including human neural progenitor cells (hNPCs), astrocytes, and astrocytoma cell line (SNB-19). This cell viability assay measures the ATP content (level) in human neural progenitor cells (hNPCs) using a luminescence readout that is proportional to viable cell numbers. Decrease in the luminescence signal after Zika virus infection indicates the cell death caused by Zika virus. Small molecule inhibitors […] the decreased luminescence signal after Zika virus infection, indicating the protective effect of that small molecule on the cell death caused by Zika virus infection. This observed protective effect of small molecules against Zika virus induced cell death may result from inhibition of virus replication or cellular response to the virus infection.
Assay Protocol Summary: The medium for hNPCs consists of DMEM/F12, N2 supplement (ThermoFisher, Cat.# 17502048), NEAA (ThermoFisher, Cat. # 11140050), 2 ug/ml heparin, 2 uM cyclopamine, and B27 (ThermoFisher, Cat. # 17504044). The ATP content assay kit (PerkinElmer, Cat.# 6016731) was used to determine cell viability. The reagent was reconstituted and prepared as described by the manufacturer. Cells were seeded in 384- or 1536-well assay plates and cultured at 37 C with 5% CO2 for 16 to 20 hours. The typical cell seeding density in the 1536-well plate assay is 350 cells/well in 3 ul medium for hNPCs in the tissue cultured treated/PDL coated plates. Compounds were added to cells and incubated for one hour before addition of ZIKV solution to cells (2 FFU/cell). After incubation at 37 C with 5% CO2 for 72 hours, the reagent mixture of the ATP content assay kit was added to each well, followed by incubation at room temperature for 10 minutes. The luminescence intensity of the assay plates was measured using a ViewLux plate reader (PerkinElmer). […] The percentage inhibitions of the decreased cell viability by small molecule inhibitors were then calculated.
In the case of `O=C(O)CCC(=O)c1ccc(-c2ccccc2)cc1`, the outcome is reported as “inactive”.
For `COc1cc2nc(-c3ccc(N4CCN(C)CC4)cc3)nc(NCCN3CCOCC3)c2cc1OC`, the outcome was “inactive”.
With `COc1cc2nc(N3CCN(C(=O)C4CCCO4)CC3)nc(N)c2cc1OC` (stereo not given) the outcome was “inactive”.
With `COc1ccc(/C=C/C(=O)Nc2ccccc2C(=O)O)cc1OC` the outcome was “inactive”.
For `CC(C(=O)O)c1ccc2c(c1)[nH]c1ccc(Cl)cc12` (stereo not given), the outcome was “inactive”.
With `OCc1ccc(-c2ccc(-c3ccc(CO)s3)o2)s1` the outcome was “inactive”.
For `CN1CC(=O)N/C1=N/C(=O)Nc1cccc(Cl)c1`, the outcome was “inactive”.
For `NC(=O)c1cccc2[nH]c(-c3ccc([C@H]4CCCN4)cc3F)nc12`, the outcome was “inactive”.
For `O=C(Nc1ccc([N+](=O)[O-])cc1Cl)c1cc(Cl)ccc1O`, the outcome was “inactive”.
In the case of `O=C1NC(=O)C(=Cc2ccc(-c3ccc(F)cc3)o2)S1`, the outcome is reported as “inactive”.
For `Oc1cc(O)cc(/C=C/c2ccc(O)c(O)c2)c1`, the outcome was “inactive”.
In the case of `Cc1c(NC(=O)c2ccc(C(C)(C)C)cc2)cccc1-c1cn(C)c(=O)c(Nc2ccc(C(=O)N3CCOCC3)cc2)n1`, the outcome is reported as “inactive”.
In the case of `O=C(O)Cc1ccc(-c2ccccc2)cc1`, the outcome is reported as “inactive”.
For `O=c1c(-c2ccc(O)cc2)coc2cc(OC3O[C@H](CO)[C@H](O)[C@H](O)[C@H]3O)cc(O)c12` (stereo not given in full), the outcome was “inactive”.
In the case of `Cc1cc(O)c2ccccc2c1O`, the outcome is reported as “inactive”.
With `COc1ccc(NC(=O)/C=C/c2ccc(Cl)cc2)cc1` the outcome was “inactive”.
With `CN(C)c1ccc(N=NS(=O)(=O)O)cc1` the outcome was “inactive”.
In the case of `COc1cc(NC(C)CCCN)c2ncccc2c1` (stereo not given), the outcome is reported as “inactive”.
With `COc1ccc2nc(NC(=O)Nc3ccccc3)sc2c1` the outcome was “inactive”.
For `CC[C@@]1(O)C[C@H](O[C@H]2C[C@H](N(C)C)[C@H](O[C@H]3C[C@H](O)[C@H](O[C@H]4CCC(=O)[C@H](C)O4)[C@H](C)O3)[C@H](C)O2)c2c(cc3c(c2O)C(=O)c2c(O)cccc2C3=O)[C@@H]1C(=O)OC`, the outcome was “inactive”.
With `Cc1ccc(O)c(N=Nc2ccccc2)n1` the outcome was “inactive”.
For `[O-][n+]1ccccc1SSc1cccc[n+]1[O-]`, the outcome was “inactive”.
In the case of `CCCCCCCCCCCC(=O)[O][Sn]([CH2]CCC)([CH2]CCC)[O]C(=O)CCCCCCCCCCC`, the outcome is reported as “inactive”.
For `O=S(=O)(O)c1ccc2nc(-c3ccccc3)[nH]c2c1`, the outcome was “inactive”.
With `O=c1cc(-c2ccccc2)oc2cc(O)cc(O)c12` the outcome was “inactive”.
For `CC(C)(C)COc1ccc(-n2cc(C(=O)O)cn2)cc1C#N`, the outcome was “inactive”.
In the case of `Nc1ccc2c(c1)CN1C(=O)c3ccccc3C1=N2`, the outcome is reported as “inactive”.
With `O=c1cc(-c2ccccc2)oc2cc(O)c(O)c(O)c12` the outcome was “inactive”.
With `NC(N)=NN=C(/C=C/c1ccc([N+](=O)[O-])o1)/C=C/c1ccc([N+](=O)[O-])o1` the outcome was “inactive”.
In the case of `O=C1C(Cl)=C(NCCN2CCOCC2)C(=O)c2ncccc21`, the outcome is reported as “inactive”.
In the case of `O=S(=O)(O)CCSSCCS(=O)(=O)O`, the outcome is reported as “inactive”.
With `CN(C)c1ccc2cc(C(=O)N[C@@H](CCCN=C(N)CCl)C(=O)NCc3ccccc3)ccc2c1` the outcome was “inactive”.
With `Cc1cccc(C#Cc2ccccc2)n1` the outcome was “inactive”.
In the case of `CCC(C(=O)O)c1ccc(N2Cc3ccccc3C2=O)cc1` (stereo not given), the outcome is reported as “inactive”.
With `CC1(C)Cc2c(sc(NC(=S)NC(=O)c3ccccc3)c2C(=O)O)CO1` the outcome was “inactive”.
With `CC1=C(CO)C(=O)O[C@@H]([C@@H](C)[C@H]2CC[C@H]3[C@@H]4C[C@H]5O[C@]56[C@@H](O)C=CC(=O)[C@]6(C)[C@@H]4CC[C@]23C)C1` the outcome was “inactive”.
With `Cc1ccc(C(=O)c2ccc(CC(=O)O)n2C)cc1` the outcome was “inactive”.
For `O=C(Nc1ncc([N+](=O)[O-])s1)c1cccs1`, the outcome was “inactive”.
In the case of `O=C(Nc1ccc(OC(F)(F)F)cc1)c1sccc1NCc1ccnc2ccccc12`, the outcome is reported as “inactive”.
With `C[C@@H]1CCN(C(=O)CC#N)C[C@H]1N(C)c1ncnc2[nH]ccc12` the outcome was “inactive”.
